Reference: PubChem BioAssay (Tox21)
Records with an inconclusive call do not appear. Calls of active or inactive are those of the source. Unless noted, the call rests on the fitted dose curve. Residues, ends and D or L forms follow the SMILES beside them.

How the values were obtained:
[1] = qHTS assay to identify small molecule antagonists of the peroxisome proliferator-activated receptor delta (PPARd) signaling pathway - cell viability counter screen (AID 743213; active means well fitted curve in the direction sought with a large enough effect in the repeat runs; an effect the other way counts as inactive or inconclusive; further: nearly all actives have a fitted effect of over 50% in size)
How it was run: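 Same-well viability: cells pre-incubated 5 h, dosed with compound plus 300 nM L165041, kept 17 h at 37 C, FRET substrate 2 h RT, then CellTiter-Glo 30 min RT and luminescence.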

[2] = molecular target: Bile acid receptor (Homo sapiens) (UniProt Q96RI1); assay: qHTS assay to identify small molecule antagonists of the farnesoid-X-receptor (FXR) signaling pathway (AID 743217; active means well fitted inhibition curve with a large enough effect in the signal ratio in the repeat runs, not every such curve was filed as active; the % refers to the signal ratio)
Chain of Bile acid receptor (Homo sapiens) (Q96RI1 whole entry, looked up): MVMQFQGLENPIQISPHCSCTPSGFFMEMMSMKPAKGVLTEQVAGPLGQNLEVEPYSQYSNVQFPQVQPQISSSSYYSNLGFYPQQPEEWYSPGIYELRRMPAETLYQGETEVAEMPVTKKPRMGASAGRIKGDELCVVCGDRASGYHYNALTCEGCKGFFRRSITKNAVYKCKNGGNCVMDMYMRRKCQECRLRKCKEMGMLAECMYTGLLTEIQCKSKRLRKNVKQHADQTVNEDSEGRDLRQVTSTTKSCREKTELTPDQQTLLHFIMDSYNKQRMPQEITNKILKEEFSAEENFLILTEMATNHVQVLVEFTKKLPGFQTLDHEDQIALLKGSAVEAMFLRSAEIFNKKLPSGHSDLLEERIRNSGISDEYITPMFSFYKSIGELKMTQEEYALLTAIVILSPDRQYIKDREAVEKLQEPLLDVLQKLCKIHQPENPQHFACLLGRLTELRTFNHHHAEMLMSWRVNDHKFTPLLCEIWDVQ
How it was run: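 FRET fluorescence after 2 h room-temperature LiveBLAzer loading gives the readout. Prior step: FXR-bla HEK 293T cells, seeded and incubated 5 h, received test compounds plus 50 uM final CDCA for 16 h at 37 °C.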

[3] = qHTS assay to identify small molecule agonists of the farnesoid-X-receptor (FXR) signaling pathway - cell viability counter screen (AID 743218; active means well fitted curve in the direction sought with a large enough effect in the repeat runs; an effect the other way counts as inactive or inconclusive; further: nearly all actives have a fitted effect of over 45% in size)
How it was run: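 Readout: CellTiter-Glo luminescence, 30 min RT, multiplexed after the FXR-bla FRET reading. HEK 293T FXR-UAS-bla cells received compound 5 h post-plating and were incubated 16 h at 37 C.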

[4] = molecular target: Bile acid receptor (Homo sapiens) (UniProt Q96RI1); assay: qHTS assay to identify small molecule agonists of the farnesoid-X-receptor (FXR) signaling pathway (AID 743220; active means well fitted activation curve with a large enough effect in the signal ratio in the repeat runs, not every such curve was filed as active; the % refers to the signal ratio)
How it was run: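 FXR-UAS-bla HEK 293T cells carrying a UAS-driven beta-lactamase reporter were plated for 5 h at 37C/5% CO2, then exposed to DMSO-dissolved Tox21 10K compounds for 16 h at 37C. A LiveBLAzer B/G FRET substrate was loaded for 2 h at room temperature before fluorescence reading.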

[5] = qHTS assay to identify small molecule antagonists of the farnesoid-X-receptor (FXR) signaling pathway - cell viability counter screen (AID 743221; active means well fitted cell-killing curve with a large enough effect in the repeat runs, not every such curve was filed as active; further: nearly all actives have a fitted effect of over 50% in size)
How it was run: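 Cytotoxicity counter screen run in the FXR-bla reporter wells: HEK 293T cells exposed to compound with 50 uM (final) chenodeoxycholic acid for 16 h, 37 C, then viability measured by CellTiter-Glo luminescence after 30 min, room temperature.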

[6] = molecular target: Vitamin D3 receptor (Homo sapiens) (UniProt P11473); assay: qHTS assay to identify small molecule agonists of the vitamin D receptor (VDR) signaling pathway (AID 743222)
Chain of Vitamin D3 receptor (Homo sapiens) (P11473 whole entry, looked up): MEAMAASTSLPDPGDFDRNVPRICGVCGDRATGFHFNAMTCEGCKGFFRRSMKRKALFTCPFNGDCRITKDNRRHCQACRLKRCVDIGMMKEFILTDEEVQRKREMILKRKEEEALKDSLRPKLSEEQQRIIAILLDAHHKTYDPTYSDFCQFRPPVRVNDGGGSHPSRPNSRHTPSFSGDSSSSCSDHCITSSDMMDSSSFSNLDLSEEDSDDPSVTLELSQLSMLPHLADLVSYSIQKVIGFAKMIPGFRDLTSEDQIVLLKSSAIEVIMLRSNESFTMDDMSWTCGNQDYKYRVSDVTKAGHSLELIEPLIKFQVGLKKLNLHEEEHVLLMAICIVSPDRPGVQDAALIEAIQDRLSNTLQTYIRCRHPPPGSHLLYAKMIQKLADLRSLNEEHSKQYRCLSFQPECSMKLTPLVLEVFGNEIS
How it was run: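 Following 4 h attachment at 37C, VDR-bla cells (2,000 per well) received DMSO-dissolved compounds or controls. After 16 h incubation, LiveBLAzer B/G FRET substrate was added and fluorescence read 2 h later at room temperature.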

[7] = molecular target: Vitamin D3 receptor (Homo sapiens) (UniProt P11473); assay: qHTS assay to identify small molecule antagonists of the vitamin D receptor (VDR) signaling pathway (AID 743223; active means well fitted inhibition curve with a large enough effect in the signal ratio in the repeat runs, not every such curve was filed as active; the % refers to the signal ratio)
How it was run: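 Antagonist mode: compound added to VDR-bla cells alongside agonist 1alpha,25-dihydroxyvitamin D3 (3 nM final), incubation 16 h at 37C. Read-out is LiveBLAzer FRET fluorescence, 2 h at room temperature.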

[8] = qHTS assay to identify small molecule agonists of the vitamin D receptor (VDR) signaling pathway - cell viability counter screen (AID 743224; active means well fitted curve in the direction sought with a large enough effect in the repeat runs; an effect the other way counts as inactive or inconclusive; further: series mostly up to about 63 µM; nearly all actives have a fitted effect of over 50% in size)
How it was run: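 In parallel with the bla FRET readout, cytotoxicity toward VDR-bla cells after 16 h compound exposure was assessed by CellTiter-Glo, with luminescence recorded after a 30 min room-temperature incubation.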

[9] = qHTS assay to identify small molecule antagonists of the vitamin D receptor (VDR) signaling pathway - cell viability counter screen (AID 743225; active means well fitted curve in the direction sought with a large enough effect in the repeat runs; an effect the other way counts as inactive or inconclusive; further: nearly all actives have a fitted effect of over 50% in size)
How it was run: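 Cytotoxicity counter screen read by CellTiter-Glo luminescence (30 min, room temperature) in the same wells as the VDR-bla antagonist readout. HEK 293T VDR-UAS-bla cells had 16 h at 37C with compound and 3 nM (final) 1-alpha,25-dihydroxyvitamin D3, then 2 h with FRET substrate.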

[10] = qHTS assay to identify small molecule agonists of the NFkB signaling pathway (AID 1159509; active means well fitted curve in the direction sought with a large enough effect in the signal ratio in the repeat runs, not every such curve was filed as active; the % refers to the signal ratio; further: series mostly up to about 61 µM)
How it was run: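 Beta-lactamase reporter assay run in quantitative high-throughput format on an NF-kB-responsive ME-180 line, with 5 hr compound treatment and a FRET-based blue/green fluorescence readout.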

[11] = qHTS assay to identify small molecule agonists of the NFkB signaling pathway - cell viability counter screen (AID 1159515); further: series mostly up to about 61 µM; nearly all actives have a fitted effect of over 55% in size
How it was run: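 Plate 2,000 NFkB-bla ME-180 cells/well; incubate overnight. Add compounds, 5 hr at 37 C. Add FRET substrate, 1.5 hr RT. Add CellTiter-Glo, 30 min RT; read luminescence.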

[12] = qHTS assay to identify small molecule agonists of the endoplasmic reticulum stress response signaling pathway (AID 1159516; active means well fitted activation curve with a large enough effect in the signal ratio in the repeat runs, not every such curve was filed as active; the % refers to the signal ratio)
How it was run: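 Beta-lactamase expression from the ER stress response element in HeLa reporter cells is quantified with the LiveBLAzer B/G FRET substrate, read at 405 nm excitation after 2 hr at room temperature, following 5 hr compound treatment at 37 C.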

[13] = qHTS assay to identify small molecule agonists of the endoplasmic reticulum stress response signaling pathway - cell viability counter screen (AID 1159517)
How it was run: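 Steps: seed 1,500 ESRE-bla HeLa cells per well; incubate overnight at 37 C, 5% CO2; add compounds in DMSO for 5 hr; run FRET substrate 2 hr RT; add CellTiter-Glo, wait 30 min, read luminescence.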

[14] = qHTS assay to identify small molecule antagonists of the retinoid-related orphan receptor gamma (ROR-gamma) signaling pathway - cell viability counter screen (AID 1159520; active means well fitted curve in the direction sought with a large enough effect in the repeat runs; an effect the other way counts as inactive or inconclusive; further: nearly all actives have a fitted effect of over 50% in size)
How it was run: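 Tet-on ROR gamma CHO cells were given compounds for 2 hr, then doxycycline hyclate at 1 uM final, and incubated 16 hr at 37 C. Viability was measured as ATP content by CellTiter-Glo luminescence.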

[15] = molecular target: Nuclear receptor ROR-gamma (Homo sapiens) (UniProt P51449); assay: qHTS assay to identify small molecule antagonists of the retinoid-related orphan receptor gamma (ROR-gamma) signaling pathway (AID 1159521; active means well fitted curve in the direction sought with a large enough effect in the repeat runs; an effect the other way counts as inactive or inconclusive)
How it was run: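 Antagonist read-out: drop in luminescence (ONE-Glo) from an RORE-LUC reporter in CHO cells with doxycycline-inducible ROR-gamma; 2 hr compound pretreatment, 1 uM doxycycline, 16 hr incubation at 37 C.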

[16] = qHTS assay to identify small molecule agonists of the AP-1 signaling pathway - cell viability counter screen (AID 1159525); further: nearly all actives have a fitted effect of over 55% in size
How it was run: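 Same-well cytotoxicity counter screen of the Tox21 10K library in ME-180 cells. The readout is ATP-dependent luminescence after 5 h compound treatment. Data are normalised to DMSO and tetra n-octyl ammonium bromide controls.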

[17] = qHTS assay to identify small molecule agonists of the AP-1 signaling pathway (AID 1159526)
[18] = molecular target: Retinoic acid receptor RXR-alpha (Homo sapiens) (UniProt P19793); assay: qHTS assay to identify small molecule agonists of the RXR signaling pathway (AID 1159527); further: nearly all actives have a fitted effect of over 35% in size
Chain of Retinoic acid receptor RXR-alpha (Homo sapiens) (P19793 whole entry, looked up): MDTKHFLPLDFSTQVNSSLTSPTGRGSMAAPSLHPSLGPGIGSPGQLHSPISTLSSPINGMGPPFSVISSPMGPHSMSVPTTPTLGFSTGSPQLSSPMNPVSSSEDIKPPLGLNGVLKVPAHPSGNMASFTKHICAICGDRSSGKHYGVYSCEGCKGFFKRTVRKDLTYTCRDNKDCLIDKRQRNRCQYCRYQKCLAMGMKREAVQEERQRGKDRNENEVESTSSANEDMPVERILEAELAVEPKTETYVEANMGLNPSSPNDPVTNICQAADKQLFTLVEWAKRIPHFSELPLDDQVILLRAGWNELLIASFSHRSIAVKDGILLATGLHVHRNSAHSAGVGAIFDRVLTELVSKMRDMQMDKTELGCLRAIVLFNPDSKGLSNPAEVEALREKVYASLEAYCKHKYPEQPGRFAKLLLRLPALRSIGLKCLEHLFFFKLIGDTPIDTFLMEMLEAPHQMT
How it was run: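 Agonist-mode beta-lactamase reporter assay: HEK 293T RXR-alpha-UAS-bla cells treated 16 hr at 37 C with compounds, 9-cis retinoic acid as positive control. LiveBLAzer FRET substrate, 405 nm excitation, 460/530 nm emission.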

[19] = molecular target: Peroxisome proliferator-activated receptor delta (Homo sapiens) (UniProt Q03181); assay: qHTS assay to identify small molecule agonists of the peroxisome proliferator-activated receptor delta (PPARd) signaling pathway (AID 743212)
Chain of Peroxisome proliferator-activated receptor delta (Homo sapiens) (Q03181 whole entry, looked up): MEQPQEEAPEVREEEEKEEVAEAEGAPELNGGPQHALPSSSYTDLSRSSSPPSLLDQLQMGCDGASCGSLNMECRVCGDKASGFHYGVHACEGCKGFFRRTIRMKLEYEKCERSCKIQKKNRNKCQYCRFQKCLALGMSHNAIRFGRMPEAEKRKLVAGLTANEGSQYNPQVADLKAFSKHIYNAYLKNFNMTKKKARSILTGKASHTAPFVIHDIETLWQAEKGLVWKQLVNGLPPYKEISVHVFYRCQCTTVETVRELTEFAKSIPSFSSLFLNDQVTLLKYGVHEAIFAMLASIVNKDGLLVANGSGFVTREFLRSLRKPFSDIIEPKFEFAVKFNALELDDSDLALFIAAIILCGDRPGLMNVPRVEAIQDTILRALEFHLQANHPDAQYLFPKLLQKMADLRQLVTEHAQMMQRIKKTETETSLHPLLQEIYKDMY
How it was run: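 Read-out: beta-lactamase FRET fluorescence after 2 h room-temperature incubation with LiveBLAzer B/G substrate. Cells were HEK293H carrying a UAS-bla reporter for PPARd, treated at 37 C with DMSO-dissolved compounds.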

[20] = molecular target: Peroxisome proliferator-activated receptor delta (Homo sapiens) (UniProt Q03181); assay: qHTS assay to identify small molecule antagonists of the peroxisome proliferator-activated receptor delta (PPARd) signaling pathway (AID 743215; active means well fitted inhibition curve with a large enough effect in the signal ratio in the repeat runs, not every such curve was filed as active; the % refers to the signal ratio;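 further: cells stimulated with agonist L165041 at 300 nM final during compound exposure; series mostly up to about 62 µM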)
How it was run: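 Fluorescence from cleaved LiveBLAzer B/G FRET substrate (2 h, room temperature) reports PPARd-driven beta-lactamase in HEK293H UAS-bla cells. Cells had been treated 17 h at 37 C with compound plus 300 nM final L165041.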

Measured: Potency

O=C1NC(=O)c2ccccc21
not listed: [19] | [20]
inactive: all other assays above

C1N2CN3CN1CN(C2)C3
not listed: [20]
inactive: all other assays above

CC(C)[C@@H]1CC[C@@H](C)C[C@H]1O
not listed: [20]
inactive: all other assays above

Nc1ccc(O)c(C(=O)O)c1
not listed: [20]
inactive: all other assays above

COC(=O)[C@H](Cc1ccccc1)NC(=O)[C@@H](N)CC(=O)O (H-Asp-Phe-OMe)
not listed: [6] | [7] | [19] | [20]
inactive: all other assays above

CCCC(O)C(CC)CO (stereo not given)
not listed: [2] | [4] | [6] | [7] | [20]
inactive: all other assays above

Cc1cc(=O)n(-c2ccccc2)n1C
not listed: [19] | [20]
inactive: all other assays above

Cc1cn([C@H]2C[C@H](N=[N+]=[N-])[C@@H](CO)O2)c(=O)[nH]c1=O
not listed: [19] | [20]
inactive: all other assays above

Cc1ccc(C)c(OCCCC(C)(C)C(=O)O)c1
not listed: [6] | [7] | [19] | [20]
inactive: all other assays above

O=C(O)c1[nH]n(-c2ccc(S(=O)(=O)O)cc2)c(=O)c1N=Nc1ccc(S(=O)(=O)O)cc1
not listed: [19]
inactive: all other assays above

OCCc1ccccc1
not listed: [6] | [7] | [20]
inactive: all other assays above

Nc1ccn([C@H]2CC[C@@H](CO)O2)c(=O)n1
not listed: [2] | [4] | [6] | [7]
inactive: all other assays above

CC(O)C(=O)O (stereo not given)
not listed: [19] | [20]
inactive: all other assays above

NC(=O)c1ccccc1O
not listed: [19] | [20]
inactive: all other assays above

Cc1cc(=O)[nH]c(=S)[nH]1
not listed: [20]
inactive: all other assays above

NC(N)=O
not listed: [2] | [4] | [6] | [7] | [20]
inactive: all other assays above
